Experimental data published in the supplement of paper PMC3898565.
± gives the uncertainty stated by the source.

Test system: U87
Test: cell viability relative to vehicle control; higher = less growth inhibition (less active)
Conditions: 10 µM; 72 h
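Further: viable cell number estimated from Alamar Blue fluorescence read at 560/90, part of a single-dose primary screen of an FDA-approved drug library.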

Compared with OC[C@H]1O[C@@H](Oc2cc(O)cc(/C=C/c3ccc(O)cc3)c2)[C@H](O)[C@@H](O)[C@@H]1O, O=C1c2c(O)cc(O)cc2O[C@H](c2ccc(O)c(O)c2)[C@H]1O (racemic) is lower in cell viability: 99.7 ± 3.1% for the first, 85.3 ± 2.2% for the second.

O=C1CCc2ccc(OCCCCN3CCN(c4cccc(Cl)c4Cl)CC3)cc2N1 and CCOC(=O)N1CCC(=C2c3ccc(Cl)cc3CCc3cccnc32)CC1 are the same in cell viability: 102 ± 1.1% for the first, 102 ± 2.4% for the second.

Going from Nc1ccc2cn[nH]c2c1 to Nc1ccc(O)c(C(=O)O)c1 [5-Amino-2-hydroxy-benzoic acid], the cell viability falls from 108 ± 2.4% to 102.5 ± 0.14%.

CN(CCO)CC(O)Cn1cnc2c1c(=O)n(C)c(=O)n2C (centres undefined) and CCOC(=O)c1ncn2c1CN(C)C(=O)c1cc(F)ccc1-2 are within error of each other in cell viability: 104.3 ± 0.69% for the first, 103 ± 1.8% for the second.

CC(N/C(=N\C#N)Nc1ccncc1)C(C)(C)C (centres undefined) [Pinacidil monohydrate] and CCC(C)(C)N=C(NC#N)Nc1cccnc1 are within error of each other in cell viability: 105 ± 1.1% for the first, 107 ± 1.1% for the second.

CC(C)c1nc(CN(C)C(=O)N[C@H](C(=O)N[C@@H](Cc2ccccc2)C[C@H](O)[C@H](Cc2ccccc2)NC(=O)OCc2cncs2)C(C)C)cs1 and CCCCC(=O)N(Cc1ccc(-c2ccccc2-c2nnn[nH]2)cc1)[C@H](C(=O)O)C(C)C are within error of each other in cell viability: 102 ± 3% for the first, 108 ± 3% for the second.

Compared with CNCC[C@H](Oc1cccc2ccccc12)c1cccs1, CNCC[C@@H](Oc1ccccc1C)c1ccccc1 is higher in cell viability: 101 ± 4.5% for the first, 108.2 ± 1% for the second.

Going from COCc1c(C(C)C)nc(C(C)C)c(/C=C/[C@@H](O)C[C@@H](O)CC(=O)O)c1-c1ccc(F)cc1 to CCC(=O)NS(=O)(=O)c1ccc(-c2c(-c3ccccc3)noc2C)cc1, the cell viability rises from 14.2 ± 3% to 108.7 ± 0.37%.

Going from O=C1Nc2ccccc2/C1=C1/Nc2ccccc2C1=O [indirubin] to CN(C)CCC=C1c2ccccc2COc2ccccc21 [Doxepin], the cell viability rises from 99.6 ± 1.4% to 101.6 ± 0.79%.

Going from COc1cccc2c1C(=O)c1c(O)c3c(c(O)c1C2=O)C[C@@](O)(C(=O)CO)C[C@@H]3O[C@H]1C[C@H](N)[C@H](O)[C@H](C)O1 to CO[C@H]1/C=C/O[C@@]2(C)Oc3c(C)c(O)c4c(c3C2=O)C2=NC3(CCN(CC(C)C)CC3)NC2=C(NC(=O)/C(C)=C\C=C\[C@H](C)[C@H](O)[C@@H](C)[C@@H](O)[C@@H](C)[C@H](OC(C)=O)[C@@H]1C)C4=O, the cell viability rises from 23.5 ± 4% to 104 ± 2.1%.

First: COCCCC/C(=N\OCCN)c1ccc(C(F)(F)F)cc1 [Fluvoxamine]
Second: CCOC(=O)c1ccc(OC(=O)CCCCCNC(=N)N)cc1 [Gabexate]
The cell viability of the first is higher: 106 ± 1.5% for the first, 98.6 ± 3.2% for the second.

O=C(O)c1cc(/N=N/c2ccc(S(=O)(=O)Nc3ccccn3)cc2)ccc1O and CN(C)CCCSc1ccccc1NC(=O)/C=C/c1ccccc1 [Cinanserin] are within error of each other in cell viability: 102 ± 1.6% for the first, 103.3 ± 0.66% for the second.

Compared with CN(C)CCc1c[nH]c2ccc(C[C@H]3COC(=O)N3)cc12 [Zolmitriptan], COc1cc2nc(N(C)CCCNC(=O)C3CCCO3)nc(N)c2cc1OC (centres undefined) is lower in cell viability: 105 ± 1.6% for the first, 101 ± 1.4% for the second.

First: Cc1ccsc1C(=CCCN1CCC[C@@H](C(=O)O)C1)c1sccc1C
Second: Cc1cc2c(s1)Nc1ccccc1N=C2N1CCN(C)CC1
The cell viability of the first is lower: 104 ± 1.1% for the first, 108 ± 1.7% for the second.

First: CC[C@H]1OC(=O)[C@H](C)C(=O)[C@H](C)[C@@H](O[C@@H]2O[C@H](C)C[C@H](N(C)C)[C@H]2O)[C@](C)(OC)C[C@@H](C)C(=O)[C@H](C)[C@H]2N(CCCCn3cnc(-c4cccnc4)c3)C(=O)O[C@]12C
Second: CN1CCC(=C2c3ccccc3CC(=O)c3sccc32)CC1
The cell viability of the first is lower: 103.4 ± 0.35% for the first, 109 ± 3.3% for the second.

Going from CCN(CC)C(=O)C1(c2ccccc2)CC1CN (centres undefined) [Milnacipran] to OCc1cc(C(O)CNCCCCCCOCCCCc2ccccc2)ccc1O (centres undefined) [Salmeterol], the cell viability rises from 102 ± 1.5% to 106 ± 1.1%.

C=CC1=C(C(=O)O)N2C(=O)[C@@H](NC(=O)/C(=N\O)c3csc(N)n3)[C@H]2SC1 and Cc1[nH]c(=O)c(C#N)cc1-c1ccncc1 are within error of each other in cell viability: 107 ± 1.5% for the first, 109 ± 2.6% for the second.

Compared with COc1ccc(CN2CCN(C(c3ccc(F)cc3)c3ccc(F)cc3)CC2)c(OC)c1OC, CNNCc1ccc(C(=O)NC(C)C)cc1 [Procarbazine] is higher in cell viability: 69.3 ± 8.6% for the first, 104.4 ± 0.86% for the second.

Compared with CC1=Nc2ccc(Cl)cc2S(=O)(=O)N1, Cc1occc(=O)c1O is higher in cell viability: 101 ± 1.6% for the first, 106 ± 1.4% for the second.

O=c1[nH]c(=O)n(C2CCCO2)cc1F (centres undefined) showed a cell viability of 96.728 ± 0.044%.
